# Results filed as inconclusive are left out. Values without a mark were called inactive. The source made the active and inactive calls. Calls follow the shape of the dose curve; as a rule, active = well fitted inhibition curve with a large enough effect; inconclusive = small, poorly fitted or top-dose-only effect; inactive = flat fitted curve, though single readings scatter.
# Assay: P-glycoprotein substrates identified in KB-8-5-11 adenocarcinoma cell line, qHTS therapeutic library screen (AID 1346987); also: nearly all actives have a fitted effect of over 65% in size
# Settings: KB-8-5-11 (P-gp overexpressing) viability, CellTiter-Glo, 72 h; series mostly up to 44.5 µM; activity change, negative = cytotoxicity: at the top concentration
# Outline: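 Luminescence from CellTiter-Glo, read 5 min after addition, quantified survival of KB-8-5-11 (P-gp-overexpressing) cells exposed to compounds for 72 h. AC50 was derived from concentration-response curves.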
# % is scaled to controls: 0 for no effect and ±100 for the full control effect.
Structure (SMILES),"activity change, negative = cytotoxicity",outcome,Potency
CS(=O)(=O)NC(=O)CCC/C=C\C[C@H]1C(=O)C[C@@H](O)[C@@H]1/C=C/[C@H](O)COc1ccccc1,9.18%,,
COc1cc(-c2nc(N[C@H](CO)Cc3ccccc3)ccc2C(=O)NCCOc2ccccc2)cc(OC)c1OC,-0.52%,,
Nc1nc(O)c(C2=C3C(=Nc4ccccc43)C(=O)NCC2)[nH]1,,inactive,
CCOC(=O)[C@H](CCc1ccccc1)N[C@H]1CCCN2CCC[C@@H](C(=O)O)N2C1=O,-7.1%,,
CCC(C)(OC(C)=O)C(=O)O[C@H]1[C@H](OC(C)=O)[C@]2(CO)[C@H](O)[C@H](O)[C@]3(C)C(=CCC4[C@@]5(C)CC[C@H](O[C@@H]6O[C@H](C(=O)O)[C@@H](O)[C@H](O[C@@H]7OC[C@H](O)[C@H](O[C@@H]8OC[C@H](O)[C@H](O)[C@H]8O)[C@H]7O)[C@H]6O[C@@H]6O[C@H](CO)[C@@H](O)[C@H](O)[C@H]6O)C(C)(C)C5CC[C@]43C)[C@@H]2CC1(C)C (stereo not given in full),-29% [at 9.29 µM],,
O=C(c1c(F)ccc(NS(=O)(=O)N2CC[C@@H](F)C2)c1F)c1c[nH]c2ncc(-c3cnc(C4CC4)nc3)cc12,-12.7%,,
CCC/C=C/C=C/C1CC(O)C2(O)C(=O)OCC12 (stereo not given),,inactive,
CCNC(=O)N1CCCN(c2ccc(C(=O)NCCc3ccc(Cl)cc3Cl)cc2NC(=O)c2cccc(Cl)c2)CC1,-21.8%,,
CN(C)[C@@H]1CCc2[nH]c3ccc(NC(=O)c4ccc(F)cc4)cc3c2C1,-5.44%,,
C/C(=C(/CCO)SSCC1CCCO1)N(C=O)Cc1cnc(C)nc1N (stereo not given),,,inactive

# — PubChem BioAssay (NCATS)
